High-throughput results: PubChem, The Scripps Research Institute Molecular Screening Center
PLCb3 inh – human PLC-beta3 inhibitors, primary screen, biochemical, fluorescence | Purified PLC-beta3, fluorogenic substrate | inhibition, % at 12.2 µM | 370,000 tested, 0.18% active | AID 720704, 2013; in the data active means inhibition above about 11%;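 further: 0% = median of compound wells on plate and 100% = full blocker control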
PLC-gamma1 inh – PLC-gamma1 enzyme inhibitors, primary screen, biochemical, fluorescence, purified enzyme; fluorogenic substrate; inhibition, % at 12.2 µM; 370,000 tested, 0.84% active; AID 720700, 2013
ADAM10 inh – human ADAM10 inhibitors, primary screen, biochemical, QFRET, HTS. recombinant ADAM10, EDANS/DABCYL FRET peptide cleavage, 3 h. inhibition, % at 7 µM. 370,000 tested, 0.62% active;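 active means inhibition above a per-campaign cutoff equal to the mean of compounds falling between control-based bounds plus 3 SD, cut at about 20% in these data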;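 further: 0% = DMSO wells while the 100% control is not disclosed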
Target sequence (O14672 214-748 limits assumed): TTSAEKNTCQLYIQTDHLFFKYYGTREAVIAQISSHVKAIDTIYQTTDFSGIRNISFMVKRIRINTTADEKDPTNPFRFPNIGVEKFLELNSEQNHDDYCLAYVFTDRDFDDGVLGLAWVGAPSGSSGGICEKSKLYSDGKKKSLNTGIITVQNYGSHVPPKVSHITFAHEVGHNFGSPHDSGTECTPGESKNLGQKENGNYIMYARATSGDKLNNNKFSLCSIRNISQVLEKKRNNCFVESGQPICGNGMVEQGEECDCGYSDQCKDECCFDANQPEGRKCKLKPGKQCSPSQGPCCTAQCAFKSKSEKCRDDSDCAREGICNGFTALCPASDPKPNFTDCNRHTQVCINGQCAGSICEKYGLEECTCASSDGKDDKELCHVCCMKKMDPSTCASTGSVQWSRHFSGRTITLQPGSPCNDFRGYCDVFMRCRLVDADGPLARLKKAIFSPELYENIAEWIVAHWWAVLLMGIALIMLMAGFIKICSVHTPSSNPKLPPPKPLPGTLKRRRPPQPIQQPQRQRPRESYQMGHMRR
KLK7 zymogen act – proKLK7 zymogen activators, primary screen, biochemical, fluorescence intensity | Kallikrein-7 (Homo sapiens), P49862 | purified proKLK7, EDANS-DABCYL substrate fluorescence; 100% is mature enzyme control, 0% vehicle | activation, % at 7 µM | 370,000 tested, 0.9% active | AID 652039, 2013;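 active means activation above the mean of all tested compounds plus 3 SD, computed per campaign excluding outliers beyond control limits, cut at about 13% in these data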
ADAM17 inh – ADAM17 inhibitors, primary screen, biochemical, QFRET | Disintegrin and metalloproteinase domain-containing protein 17 (Homo sapiens), P78536 | recombinant ADAM17, EDANS/DABCYL FRET peptide cleavage | inhibition, % at 6.95 µM | 370,000 tested, 0.83% active;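 active means inhibition above the mean of compounds lying between control limits plus 3 SD, set per campaign, cut at about 8.5% in these data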;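 further: 0% = DMSO-only wells as the low control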
PLCgamma1 ctr – PLC-gamma1 enzyme inhibitors, counter-screen for PLC-beta3 inhibitor project, biochemical, fluorescence; shares compounds with PLC-gamma1 inh; purified PLC-gamma1, fluorogenic substrate; inhibition, % at 12.3 µM; 3,300 tested, 3.1% active; AID 743258, 2014
PLCbeta3 conf – PLC-beta3 inhibitor confirmation, biochemical, fluorescence, purified enzyme; 3,300 tested, 1% active; shares compounds with PLC-gamma1 inh; fluorogenic substrate fluorescence; inhibition, % at 12.3 µM; AID 743261, 2014; in the data active means inhibition above about 11%
Active calls of the source: *. A selection: hits, their analogues and other compounds. The true share with any hit is near 2.9%. Unless noted, no stated cut-off is given here; in the data, active means inhibition above about 9.5%; inactive means the rest.

What do the screens show for `O=C(NCCc1ccccn1)c1cccc(S(=O)(=O)N2CCc3ccccc32)c1`?
PLCb3 inh: -36; PLC-gamma1 inh: 0; ADAM10 inh: -5; KLK7 zymogen act: 0; ADAM17 inh: -4

Results for Cc1ccc(C(NC(N)=O)c2ccccc2)cc1 (stereo not given) ?
PLCb3 inh: 4; PLC-gamma1 inh: 12*; ADAM10 inh: 13; KLK7 zymogen act: 1; ADAM17 inh: 9; PLCgamma1 ctr: -8; PLCbeta3 conf: -6

Results for Cc1[nH]n(-c2ccccc2)c(=O)c1CCOC(=O)c1cccc(C(F)(F)F)c1 ?
PLCb3 inh: 6; PLC-gamma1 inh: 11*; ADAM10 inh: 9; KLK7 zymogen act: 0; ADAM17 inh: 6; PLCgamma1 ctr: -8; PLCbeta3 conf: -5

How did C#CCN1CC(N(C)CCOC(=O)c2cc(C)cc(C)c2)CS1(=O)=O (stereo not given) do in these assays?
PLCb3 inh: 3; PLC-gamma1 inh: 0; ADAM10 inh: 1; KLK7 zymogen act: -1; ADAM17 inh: 0

What do the screens show for `COc1ccc(OC)c(S(=O)(=O)n2c(CN3CCOCC3)nc3ccccc32)c1`?
PLCb3 inh: -2; PLC-gamma1 inh: 0; ADAM10 inh: -8; KLK7 zymogen act: 0; ADAM17 inh: 2

Results for CN1C(=O)[C@@]2(O[C@H]3[C@H]4C=C[C@@H]([C@H]5C(=O)N(Cc6ccccc6)C(=O)[C@@H]45)N3C3=C2C(=O)CC3)c2ccccc21 ?
PLCb3 inh: 14*; PLC-gamma1 inh: 3; ADAM10 inh: -2; KLK7 zymogen act: 0; ADAM17 inh: 5; PLCgamma1 ctr: -2; PLCbeta3 conf: 2

What do the screens show for `CCOC(=O)c1ccc(-c2ccc3oc(-c4ccsc4)cc(=O)c3c2)cc1F`?
PLCb3 inh: -1; PLC-gamma1 inh: 10*; ADAM10 inh: -1; KLK7 zymogen act: 0; ADAM17 inh: 6; PLCgamma1 ctr: -17; PLCbeta3 conf: -14

What do the screens show for `O=C(CNc1cccc2ccccc12)N/N=C/C=C/c1ccco1`?
PLCb3 inh: -47; PLC-gamma1 inh: -36; ADAM10 inh: -111; KLK7 zymogen act: 9; ADAM17 inh: -39

What do the screens show for `COc1ccc(CCN2C(=S)N(C)C(=O)C2CC(=O)Nc2ccc(OC)cc2)cc1` (stereo not given)?
PLCb3 inh: 3; PLC-gamma1 inh: 0; ADAM10 inh: 16; KLK7 zymogen act: 0; ADAM17 inh: 5

What do the screens show for `Nc1nc2ncccc2cc1C(=O)c1c[nH]c2ccccc12`?
PLCb3 inh: -1; PLC-gamma1 inh: 1; ADAM10 inh: 0; KLK7 zymogen act: 0; ADAM17 inh: -2

What do the screens show for `Cc1cc(C(=O)Nc2ccc(Nc3ccccc3)cc2)ccc1[N+](=O)[O-]`?
PLCb3 inh: -1; PLC-gamma1 inh: 1; ADAM10 inh: 15; KLK7 zymogen act: 0; ADAM17 inh: 6

What do the screens show for `O=C(O)c1ccccc1-c1nc2ccccc2c(=O)[nH]1`?
PLCb3 inh: 6; PLC-gamma1 inh: 9.9*; ADAM10 inh: 8; KLK7 zymogen act: 0; ADAM17 inh: 5; PLCgamma1 ctr: 2; PLCbeta3 conf: 0

Results for O=C(N/N=C/c1cc2c(cc1Br)OCO2)c1ccccn1 ?
PLCb3 inh: -23; PLC-gamma1 inh: -21; ADAM10 inh: -9; KLK7 zymogen act: 0; ADAM17 inh: -1

What do the screens show for `Cc1nc2sccn2c(=O)c1S(=O)(=O)Nc1ccc(N2CCN(C(=O)C(C)C)CC2)cc1`?
PLCb3 inh: 6; PLC-gamma1 inh: 12*; ADAM10 inh: 5; KLK7 zymogen act: 0; ADAM17 inh: 6; PLCgamma1 ctr: -5; PLCbeta3 conf: 0

Results for COc1ccccc1CNC(=O)N1CCN(Cc2nc3ccccc3c(=O)[nH]2)CC1 ?
PLCb3 inh: 0; PLC-gamma1 inh: -2; ADAM10 inh: -4; KLK7 zymogen act: 0; ADAM17 inh: 6

Results for Cc1ccc(C(C(=O)NC2CCCCC2)N(Cc2ccco2)C(=O)C2COc3ccccc3O2)o1 (stereo not given) ?
PLCb3 inh: -4; PLC-gamma1 inh: 9.6*; ADAM10 inh: 3; KLK7 zymogen act: 0; ADAM17 inh: -3; PLCgamma1 ctr: 9; PLCbeta3 conf: 1

What do the screens show for `C[C@H]1CN([C@@H](C)CO)C(=O)c2cc(Br)cnc2O[C@H]1CN(C)Cc1ccccc1C(=O)O`?
PLCb3 inh: 3; PLC-gamma1 inh: -2; ADAM10 inh: -6; KLK7 zymogen act: 0; ADAM17 inh: -2

What do the screens show for `O=C1CC(c2ccc(Cl)cc2)c2c(O)cc(O)cc2O1` (stereo not given)?
PLCb3 inh: -1; PLC-gamma1 inh: 10*; ADAM10 inh: 13; KLK7 zymogen act: 0; ADAM17 inh: 6; PLCgamma1 ctr: -6; PLCbeta3 conf: -3

How did COc1ccccc1C(=O)NCCOc1ccc(C)c(C)c1 do in these assays?
PLCb3 inh: 3; PLC-gamma1 inh: -5; ADAM10 inh: -14; KLK7 zymogen act: 0; ADAM17 inh: -1

How did CC(=O)NC1c2ccccc2C(=O)N1Cc1ccccc1 (stereo not given) do in these assays?
PLCb3 inh: 4; PLC-gamma1 inh: 11*; ADAM10 inh: 7; KLK7 zymogen act: 0; ADAM17 inh: 3; PLCgamma1 ctr: -4; PLCbeta3 conf: -2

What do the screens show for `Cc1ccc(-n2nnnc2-c2cnc(-c3cccnc3)nc2C(F)(F)F)cc1`?
PLCb3 inh: 10; PLC-gamma1 inh: 10*; ADAM10 inh: 5; KLK7 zymogen act: 0; ADAM17 inh: -1; PLCgamma1 ctr: -3; PLCbeta3 conf: -6

Results for COc1ccccc1C(CCNCc1ccc(N(C)C)cc1)c1ccc(OC(C)C)cc1 (stereo not given) ?
PLCb3 inh: -3; PLC-gamma1 inh: 10*; ADAM10 inh: 2; KLK7 zymogen act: 1; ADAM17 inh: 0; PLCgamma1 ctr: 1; PLCbeta3 conf: 5

Results for O=C1CCC[C@H]2C[C@H](NCc3cccc(F)c3)CC[C@]23CCCN13 ?
PLCb3 inh: 0; PLC-gamma1 inh: 3; ADAM10 inh: -12; ADAM17 inh: -5

How did CO/N=C/c1cc([N+](=O)[O-])ccc1Sc1ccc(C)cc1 do in these assays?
PLCb3 inh: 4; PLC-gamma1 inh: 10*; ADAM10 inh: 2; KLK7 zymogen act: 0; ADAM17 inh: 3; PLCgamma1 ctr: -14; PLCbeta3 conf: -14
